Only some compounds are listed: those with a hit (about 2.3% of all), similar ones and a draw of the others.
CHO-K1 Ca antag: counter-screen for M1 antagonists: effect in parental CHO-K1 cells; ATP-induced calcium, Fluo-8 fluorescence; inhibition, % at 3 µM; hit rate 0.6% among 360,000;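 active means inhibition above a per-plate cutoff, the plate's mean sample inhibition plus 3 SD, cut at about 24% in these data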
M1 ag: agonists of human M1 muscarinic receptor; P11229; CHO-K1 hM1, Fluo-8 calcium fluorescence, agonist mode; 0% DMSO, 100% acetylcholine EC100; activation, % at 3 µM; hit rate 0.33% among 360,000;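 active means activation above the run's mean compound activation plus 3 SD, cut at about 16% in these data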;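 further: peak over basal fluorescence ratio within a 140 s kinetic read after compound addition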
Target sequence (P11229 whole entry, looked up): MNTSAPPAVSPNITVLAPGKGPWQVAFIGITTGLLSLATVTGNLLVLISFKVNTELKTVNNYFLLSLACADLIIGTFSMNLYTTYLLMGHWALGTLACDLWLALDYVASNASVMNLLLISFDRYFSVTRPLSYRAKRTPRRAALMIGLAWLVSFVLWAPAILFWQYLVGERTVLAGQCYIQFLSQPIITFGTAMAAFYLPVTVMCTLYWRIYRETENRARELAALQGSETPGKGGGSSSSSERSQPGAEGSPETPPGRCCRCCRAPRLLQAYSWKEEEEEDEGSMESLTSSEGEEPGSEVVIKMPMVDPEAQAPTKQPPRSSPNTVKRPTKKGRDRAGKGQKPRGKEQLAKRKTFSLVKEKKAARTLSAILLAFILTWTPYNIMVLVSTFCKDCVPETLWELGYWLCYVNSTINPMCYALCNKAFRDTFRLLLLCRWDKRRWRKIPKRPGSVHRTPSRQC
CHO-K1 Ca PAM: counter-screen for M1 PAMs: effect in parental CHO-K1 cells; AID 602247; hit rate 0.02% among 360,000; activation, % at 3 µM; ATP EC20, Fluo-8 calcium fluorescence; 0% at ATP EC20, 100% at ATP max;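 active means activation above the run cutoff, the mean activation of all test compounds plus 3 SD, cut at about 40% in these data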;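 further: peak over basal fluorescence ratio in a 140 s read after ATP addition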
CHO-K1 Ca ag: M1 agonist counterscreen hit in parental CHO-K1 cells. hit rate 0.48% among 360,000. Fluo-8 calcium fluorescence; scaled to maximal ATP response, vehicle zero. AID 602248. activation, % at 3 µM; in the data active means activation above about 15%;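 further: untransfected CHO-K1 host cells lacking M1 receptor as counterscreen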
CHRM1 antagonist: blocks human M1 muscarinic receptor | inhibition, % at 3 µM | P11229 | AID 588852 | hit rate 1.3% among 360,000 | CHO-K1 hM1, Fluo-8 calcium fluorescence, ACh EC80 antagonist;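 active means percent inhibition above its own plate's cutoff, namely the mean of that plate's compound wells plus 3 SD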;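 further: peak over basal fluorescence ratio during 140 s after agonist addition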
CHRM1 PAM: positive allosteric modulators of human M1 muscarinic receptor | P11229 | CHO-K1 hM1, Fluo-8 calcium fluorescence, ACh EC20; 0% = ACh EC20, 100% = maximal ACh | activation, % at 3 µM | hit rate 0.088% among 360,000 | AID 588819; in the data active means activation above about 19%, passing the limit was not always enough
A number is an active result.

`CNc1oc(-c2ccc(Cl)cc2)nc1P(=O)(c1ccccc1)c1ccccc1` gave CHO-K1 Ca antag inactive, M1 ag inactive, CHO-K1 Ca PAM 48.9, CHO-K1 Ca ag inactive, CHRM1 antagonist inactive and CHRM1 PAM inactive.
C=CCNc1nc(Nc2ccc([N+](=O)[O-])cc2)nc(OC)n1 was read as CHO-K1 Ca antag 29, M1 ag inactive, CHO-K1 Ca PAM inactive, CHO-K1 Ca ag inactive, CHRM1 antagonist inactive and CHRM1 PAM inactive.
`CCn1c(SCC(=O)Nc2cccc(OC)c2)nc2c(c1=O)SCC2` gave CHO-K1 Ca antag inactive, M1 ag inactive, CHO-K1 Ca PAM inactive, CHO-K1 Ca ag inactive, CHRM1 antagonist inactive and CHRM1 PAM inactive.
For COc1ccccc1C(=O)OCC(=O)NC(C)CCc1ccccc1 (centres undefined) the results were CHO-K1 Ca antag inactive, M1 ag inactive, CHO-K1 Ca PAM inactive, CHO-K1 Ca ag inactive, CHRM1 antagonist inactive and CHRM1 PAM inactive.
For COc1ccc(C(C2C(=O)CC(C)(C)CC2=O)C2C(=O)CC(C)(C)CC2=O)cc1 the results were CHO-K1 Ca antag inactive, M1 ag inactive, CHO-K1 Ca PAM inactive, CHO-K1 Ca ag 19.3, CHRM1 antagonist inactive and CHRM1 PAM inactive.
`N#Cc1cc([N+](=O)[O-])ccc1NC(=O)COC(=O)CN1C(=O)C2CCCCC2C1=O` (centres undefined) gave CHO-K1 Ca antag inactive, M1 ag inactive, CHO-K1 Ca PAM inactive, CHO-K1 Ca ag inactive, CHRM1 antagonist inactive and CHRM1 PAM inactive.
Screening Cc1csc2c(N3CCN(C(=O)c4ccc(C(C)(C)C)cc4)CC3)ncnc12 returned CHO-K1 Ca antag inactive, M1 ag inactive, CHO-K1 Ca PAM inactive, CHO-K1 Ca ag inactive, CHRM1 antagonist inactive and CHRM1 PAM inactive.
For COC(=O)c1ccc(CN2CCC(CO)(CCOc3ccccc3)CC2)cc1 the results were CHO-K1 Ca antag inactive, M1 ag inactive, CHO-K1 Ca PAM inactive, CHO-K1 Ca ag inactive, CHRM1 antagonist 77 and CHRM1 PAM inactive.
For Cc1ccc(S(=O)(=O)CCC(=O)NCCN2C(=O)S/C(=C\c3ccccc3)C2=O)cc1 the results were CHO-K1 Ca antag inactive, M1 ag inactive, CHO-K1 Ca PAM inactive, CHO-K1 Ca ag 19, CHRM1 antagonist inactive and CHRM1 PAM inactive.
For COc1ccc(CCNC(=O)c2ccc3c(c2)S(=O)(=O)N=C2CCCCCN23)cc1OC the results were CHO-K1 Ca antag inactive, M1 ag inactive, CHO-K1 Ca PAM inactive, CHO-K1 Ca ag inactive, CHRM1 antagonist inactive and CHRM1 PAM inactive.
Screening COc1ccc(C2N(c3ccccc3)C(=S)N3CCCN23)cc1 (centres undefined) returned CHO-K1 Ca antag inactive, M1 ag inactive, CHO-K1 Ca PAM inactive, CHO-K1 Ca ag inactive, CHRM1 antagonist inactive and CHRM1 PAM inactive.
`Cc1ccc(-n2nnnc2CNC(=O)c2ccc(Br)o2)cc1C` gave CHO-K1 Ca antag inactive, M1 ag inactive, CHO-K1 Ca PAM inactive, CHO-K1 Ca ag inactive, CHRM1 antagonist inactive and CHRM1 PAM inactive.
For CN(C)CCCNc1ncnc2c1c(-c1ccccc1)cn2-c1ccccc1 the results were CHO-K1 Ca antag inactive, M1 ag inactive, CHO-K1 Ca PAM inactive, CHO-K1 Ca ag inactive, CHRM1 antagonist inactive and CHRM1 PAM inactive.
`NC(=O)Oc1cccc(OC(N)=O)c1` gave CHO-K1 Ca antag inactive, M1 ag inactive, CHO-K1 Ca PAM inactive, CHO-K1 Ca ag inactive, CHRM1 antagonist inactive and CHRM1 PAM inactive.
CC(C)Oc1ccc(CN2CCC2(C)C(=O)Nc2cccc3cccnc23)cc1 (centres undefined) was read as CHO-K1 Ca antag inactive, M1 ag inactive, CHO-K1 Ca PAM inactive, CHO-K1 Ca ag inactive, CHRM1 antagonist inactive and CHRM1 PAM inactive.
`Cn1nccc1C(=O)c1ccc(Cl)cc1` gave CHO-K1 Ca antag 24.2, M1 ag inactive, CHO-K1 Ca PAM inactive, CHO-K1 Ca ag inactive, CHRM1 antagonist inactive and CHRM1 PAM inactive.
For CCCn1nnc(NC(=O)c2ccc([N+](=O)[O-])cc2Cl)n1 the results were CHO-K1 Ca antag inactive, M1 ag inactive, CHO-K1 Ca PAM inactive, CHO-K1 Ca ag 15.2, CHRM1 antagonist inactive and CHRM1 PAM inactive.
`Cc1cc(NC(=O)CSc2nnnn2-c2ccccc2C)no1` gave CHO-K1 Ca antag inactive, M1 ag inactive, CHO-K1 Ca PAM inactive, CHO-K1 Ca ag inactive, CHRM1 antagonist 28 and CHRM1 PAM inactive.
`COc1ccc(OC(C)C(=O)N2CCCc3ccccc32)cc1` (centres undefined) gave CHO-K1 Ca antag inactive, M1 ag inactive, CHO-K1 Ca PAM inactive, CHO-K1 Ca ag inactive, CHRM1 antagonist inactive and CHRM1 PAM inactive.
`COc1cccc(C(=O)C2CCCN(C/C=C/c3ccccc3OC)C2)c1` (centres undefined) gave CHO-K1 Ca antag inactive, M1 ag inactive, CHO-K1 Ca PAM inactive, CHO-K1 Ca ag inactive, CHRM1 antagonist inactive and CHRM1 PAM inactive.
For COc1ccc(CN(Cc2ccccn2)S(=O)(=O)c2ccc(-n3cnnn3)cc2)cc1 the results were CHO-K1 Ca antag 40, M1 ag inactive, CHO-K1 Ca PAM inactive, CHO-K1 Ca ag inactive, CHRM1 antagonist inactive and CHRM1 PAM inactive.
CN1CCN(NC(=O)Nc2cccc(F)c2)CC1 was read as CHO-K1 Ca antag inactive, M1 ag inactive, CHO-K1 Ca PAM inactive, CHO-K1 Ca ag inactive, CHRM1 antagonist 31 and CHRM1 PAM inactive.
For CCOc1cc(N2CCOCC2)c(OCC)cc1NC(=O)C(NC(=O)c1c(F)cccc1F)C(C)C (centres undefined) the results were CHO-K1 Ca antag inactive, M1 ag inactive, CHO-K1 Ca PAM inactive, CHO-K1 Ca ag inactive, CHRM1 antagonist inactive and CHRM1 PAM inactive.
For O=C(N/N=C/c1ccc(O)c(O)c1)c1ccc(CSc2cccc3cccnc23)cc1 the results were CHO-K1 Ca antag inactive, M1 ag 24.2, CHO-K1 Ca PAM inactive, CHO-K1 Ca ag inactive, CHRM1 antagonist inactive and CHRM1 PAM inactive.
Screening CC(C)(C)NC(=O)CSc1nnc(-c2ccncc2)o1 returned CHO-K1 Ca antag 25, M1 ag inactive, CHO-K1 Ca PAM inactive, CHO-K1 Ca ag inactive, CHRM1 antagonist inactive and CHRM1 PAM inactive.
`Cc1ccc(NC(=O)CC2Oc3ccc(C)cc3NC2=O)cc1` (centres undefined) gave CHO-K1 Ca antag inactive, M1 ag inactive, CHO-K1 Ca PAM inactive, CHO-K1 Ca ag inactive, CHRM1 antagonist inactive and CHRM1 PAM inactive.
`O=C(c1cccc(OC2CCN(Cc3cc(F)cc(F)c3)CC2)c1)N1CCCC1` gave CHO-K1 Ca antag inactive, M1 ag inactive, CHO-K1 Ca PAM inactive, CHO-K1 Ca ag inactive, CHRM1 antagonist inactive and CHRM1 PAM inactive.
For O=C(COC(=O)c1c2c(nc3ccccc13)CCN(Cc1ccccc1)C2)Nc1c(F)cccc1F the results were CHO-K1 Ca antag inactive, M1 ag inactive, CHO-K1 Ca PAM inactive, CHO-K1 Ca ag inactive, CHRM1 antagonist 36 and CHRM1 PAM inactive.
`O=[N+]([O-])c1ccccc1S(=O)(=O)N1CCN(C2CCN(Cc3ccccc3)CC2)CC1` gave CHO-K1 Ca antag inactive, M1 ag inactive, CHO-K1 Ca PAM inactive, CHO-K1 Ca ag inactive, CHRM1 antagonist 54 and CHRM1 PAM inactive.
